# Results: PubChem BioAssay AID1508600 (Functional Genomics Laboratory (NCATS/FGL), 2020)
# Hit rate of the full screen: of about 53,000 sequences, about 3,700 (7%) were called active. Many of the other results were omitted from the sample, so actives are more common in it than they were. Unmarked numbers belong to inactive results.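 How the source made its calls: active means gene knockdowns whose robust z-score for IL-1 alpha signal is at least 2 or at most -2, so actives lie on both sides; inactive means the rest.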
# Experiment: Components of the Cytosolic LPS Sensing Pathway: Gene Identification via Genome-wide siRNA Screen;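 further: robust z of the log signal after scaling to non-targeting control siRNA wells of the plate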
# Settings: RAW264.7 macrophages, IL-1a HTRF, actives lie on both sides, screened at 100 nM (by protocol), cells primed 5 h with Pam3CSK4 first
# How it was run: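 Supernatant IL-1a by HTRF from RAW264.7 cells primed with Pam3CSK4 (5 hours) and transfected with LipidA (24 hour) after 48h siRNA knockdown at 100 nM; cell viability checked with CellTiter-Glo.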
row,Sequence,z-score
1,GCUCGCCUGCAUUUCAUCATT against Pank4,3.3 (active)
2,GGCCCAAACCUUAAAGUCCTT against Smyd4,-0.194
3,GGAUUCGAGUGGUAACAAGTT against Nmral1,0.617
4,GGCAGGAGAAAGGCCUUUUTT against Olfr535,0.123
5,GGUACCUCUGUAUUCAGCCTT against Olfr121,0.78
6,GCUGUGCAAGGUGAGGAAATT against Rps4l,1.25
7,GGUACUCACAUCUCCAAAGTT against Zfp948,-0.881
8,UCAUAGCAGAGAUUAGAAUTT against Hsfy2,-0.951
9,GGCAAGAGAAUUCAGAUCUTT against Slc5a1,2.91 (active)
10,GGAGGAACAAUCAUCUAUATT against Ripk2,1.1
11,GGCCAGUAGAUCCUUCUAATT against Fgf16,0.406
12,GGGUUUUUGUCAAAUCUGUTT against Ttc5,-2.24 (active)
13,CCGCUGCAUAGCAUGUACATT against Dusp23,0.901
14,CGGAUGUGGGCAUUCGUUATT against Fbxl7,0.421
15,GGGCCAGACUCCAUACUAUTT against Arid1a,3.71 (active)
16,GCUCAUGACACUCUUCCUGTT against Spib,1.45
17,GCAACAAUCUAACCUCAGATT against Mela,-2.3 (active)
18,CCAGUUUUCGACACAAUUCTT against Cma1,0.645
19,GGACCUAAGCAGAAAACUGTT against Meis3,0.789
20,GGACCUCAGCGAAGACAAUTT against Cd300e,0.114
21,GGAUGAGGAGGAAAAGCUGTT against Nop2,-1.86
22,GGUCCUUGCAUUUCAUCAATT against A630005I04Rik,1.6
23,GGACCUUGUACCCAUUCCUTT against Prr5,1.01
24,GGCGAUAGUGUCUAAGAAATT against Cfap298,-0.0112
25,CCUGAUGCAACACAGGUCCTT against Zbtb26,0.352
26,CGCAGGACAUUUGGUUUUGTT against Ssxb2,2.88 (active)
27,GCUACAUGAUUCAGCGGAATT against Itga3,-1.23

row,Sequence,z-score
1,GGAUGUGCUGACCUUACAGTT against Gaa,2.35 (active)
2,GGCUGUGGUAUUUUUGGUUTT against Vopp1,2.15 (active)
3,GGAAAGCUCUCAAUACCUGTT against Olfr633,-0.688
4,CGAGCUAUACGGAAAAAAATT against Efcab12,-1.03
5,GGACUUCUUACUGGAAUCATT against Slc5a12,0.944
6,GGCAUAAACCUUCUUGCUCTT against Ccl22,-0.221
7,GGGAAAGGAUUCAAUUAAGTT against Lratd2,0.0415
8,CCACUGAUAACUCGAUUUGTT against Nrp1,-0.228
9,CGAGCUUCGGAGGAAGUGATT against Zc3hav1l,-0.743
10,CGGUUACAGGUGAAAUCCUTT against Sval1,-1.36
11,CCUUAUUACACACACCCUGTT against Gja3,0.398
12,CGAGCCUCUGUGAUAUCCATT against Cst11,-2.69 (active)
13,CGAGUGUUUGGACAACAAUTT against Ldlr,0.391
14,GGUUCAAAGUUCUAGCUAATT against Adss,-0.25
15,GCUAUUGUAGUGGUUACUGTT against Vmn2r57,2.21 (active)
16,GCAUUAAAGUAGAAGGUCUTT against Snx31,0.812
17,GGAUAAGGUAGAAUUACUGTT against Slc26a4,3.06 (active)
18,GGUAGCAAAUCCAACAAGATT against Slamf1,0.226
19,GGAUCUCAUACAGAAUCCGTT against Haus4,0.216
20,CGACUACCAACAGUUCAUATT against P2rx6,1.14
21,GCAAAAUAGCCCAGUAUAATT against Pax6,-5.02 (active)
22,CCUUUACGUUUCUGUGUCUTT against Slc37a4,-1.19
23,CCCUUUCGAGGUGGUAAAATT against Slc25a21,0.11
24,GCAAGGUGACAUCAGAAGUTT against Flot2,-0.709
25,GGUAACCUGAUGGCUGAAATT against Zfp692,2.79 (active)
26,GGACCACGCAAAAGAAUAUTT against Mtss1,0.0212
27,GGAAAAGACUAACGAGCGGTT against Med11,-0.703
